Data from the supplement of paper PMC10646978.
± gives the standard deviation.

Assays:
Details in all cases: modulator concentration 10 µM
[1] = test system: RAW-Dual (murine macrophage reporter line); assay: NF-kB reporter (SEAP) activity fold change vs agonist alone; higher = enhanced NF-kB activity
Method in brief: (§1)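 In 384-well plates holding 50 000 RAW-Dual murine macrophage reporter cells per well, compound at 10 μM final was pre-incubated for 1 hour at 37 °C, after which a PRR agonist was added overnight. Supernatant SEAP read with QUANTI-Blue at 620 nm absorbance reported NF-κB, and Lucia luciferase read with QUANTI-Luc luminescence reported IRF. Fold change values come from dividing each reporter signal by the mean of agonist-only control wells on the same plate, averaged over replicate plates with propagated errors.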

[2] = test system: RAW-Dual (murine macrophage reporter line); assay: IRF reporter (Lucia luciferase) activity fold change vs agonist alone; higher = enhanced IRF activity
Method in brief: as §1

[3] = test system: RAW-Dual (murine macrophage reporter line); assay: viability score (confluency relative to resting cells, overnight) (fraction); higher = more viable, active = viable (0.7 or more)
Method in brief: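 A compound met the cutoff when both of two confluency masks exceeded 70% of resting cells. Those masks were made with IncuCyte software from IncuCyte images of RAW-Dual macrophages treated overnight at 10 μM final. This is the basis of the viability score, which is confluency relative to resting cells.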

[4] = agonist: CpG ODN 1826 0.5 ug/mL

| Structure (SMILES) | NF-kB reporter [1, 4] | NF-kB reporter ([1]; agonist: LPS 0.1 ug/mL) | NF-kB reporter ([1]; agonist: MPLA […]) | IRF reporter ([2]; agonist: 3'3'-cGAMP 10 ug/mL) | IRF reporter ([2]; agonist: LPS 0.1 ug/mL) | IRF reporter ([2]; agonist: MPLA […]) | viability score [3] |
| --- | --- | --- | --- | --- | --- | --- | --- |
| Cc1cc(CNS(=O)(=O)Cc2ccc(C(F)(F)F)cc2)c(C)o1 | 1.01 ± 0.087 | 0.963 ± 0.076 | 0.951 ± 0.044 | 1.26 ± 0.068 | 1.34 ± 0.083 | 1.37 ± 0.23 | 0.383 (inactive) |
| O=C(CN1CCN(c2ccccc2F)C1=O)N1CCCC(Oc2cnccn2)C1 (configuration not stated) | 0.831 ± 0.039 | 0.931 ± 0.075 | 1.08 ± 0.062 | 1.02 ± 0.053 | 1.26 ± 0.27 | 1.37 ± 0.47 | 0.965 (active) |
| Oc1cccc(C=Nc2ccc(N=Cc3cccc(O)c3O)cc2)c1O | 0.606 ± 0.053 | 0.727 ± 0.069 | 0.783 ± 0.079 | 0.712 ± 0.052 | 0.93 ± 0.2 | 0.922 ± 0.2 | 0.984 (active) |
| Cc1ccnc2c1NC(=O)c1cccnc1N2C1CC1 | 1.19 ± 0.26 | 1.2 ± 0.3 | 0.967 ± 0.067 | 0.88 ± 0.035 | 1.34 ± 0.36 | 1.29 ± 0.097 | 0.994 (active) |
| N[C@@H]1CONC1=O | 0.988 ± 0.074 | 0.913 ± 0.14 | 0.959 ± 0.037 | 0.929 ± 0.092 | 1.05 ± 0.094 | 1.06 ± 0.082 | 1 (active) |
| O=C(Nc1ccc(-c2cn3ccsc3n2)cc1)NC1CCCCC1 | 2.23 ± 0.14 | 1.16 ± 0.12 | 1.59 ± 0.11 | 0.5 ± 0.032 | 0.923 ± 0.086 | 1.22 ± 0.18 | 0.826 (active) |
| CN1CCN2c3ncccc3Cc3ccccc3C2C1 (configuration not stated) | 0.912 ± 0.17 | 1.07 ± 0.22 | 1.71 ± 0.85 | 0.861 ± 0.036 | 1.42 ± 0.3 | 1.18 ± 0.21 | 0.998 (active) |
| CC1CCN(C2CC(=O)N(c3ccc(S(=O)(=O)N4CCOCC4)cc3)C2=O)CC1 (configuration not stated) | 0.986 ± 0.082 | 1.02 ± 0.065 | 0.843 ± 0.05 | 1.02 ± 0.025 | 1.33 ± 0.096 | 0.995 ± 0.23 | 1 (active) |
| CC(C(=O)O)c1ccc2c(c1)Cc1cccnc1O2 (configuration not stated) | 1.29 ± 0.17 | 1.41 ± 0.38 | 1.1 ± 0.1 | 0.966 ± 0.03 | 1.55 ± 0.28 | 1.15 ± 0.14 | 0.985 (active) |
| Cc1cc(I)cc2c1NC(c1cccc([N+](=O)[O-])c1)C1CC=CC21 (configuration not stated) | 0.921 ± 0.079 | 0.795 ± 0.058 | 0.867 ± 0.089 | 0.497 ± 0.039 | 1.17 ± 0.23 | 1.13 ± 0.25 | 1.02 (active) |
| COc1ccc(-n2cnc3cc(NC(C)=O)ccc32)cc1 | 0.978 ± 0.18 | 0.973 ± 0.089 | 0.885 ± 0.07 | 0.861 ± 0.025 | 1.19 ± 0.15 | 1.14 ± 0.12 | 1.01 (active) |
| Clc1ccc2nsnc2c1NC1=NCCN1 [Prestw-1182] | 1.14 ± 0.1 | 1.06 ± 0.085 | 0.958 ± 0.044 | 0.965 ± 0.044 | 0.93 ± 0.05 | 1.01 ± 0.13 | 0.995 (active) |
| NC12CC3CC(CC(C3)C1)C2 | 1.19 ± 0.31 | 1.09 ± 0.066 | 1.01 ± 0.087 | 0.874 ± 0.061 | 1.13 ± 0.15 | 1.06 ± 0.2 | 0.999 (active) |
| CC(C)CN(CC(O)C(Cc1ccccc1)NC(=O)OC1COC2OCCC12)S(=O)(=O)c1ccc(N)cc1 (configuration not stated) [Prestw-1802] | 1.53 ± 0.34 | 1.52 ± 0.14 | 1.84 ± 0.15 | 0.872 ± 0.069 | 0.827 ± 0.22 | 0.953 ± 0.14 | 0.981 (active) |
| COc1ccccc1OCC(O)COC(N)=O (configuration not stated) | 1.56 ± 0.26 | 1.28 ± 0.17 | 0.938 ± 0.058 | 0.93 ± 0.041 | 1.49 ± 0.15 | 1.21 ± 0.12 | 0.985 (active) |
| O=C(Cc1ccc([N+](=O)[O-])cc1)NN=Cc1ccncc1 | 0.864 ± 0.26 | 1.08 ± 0.098 | 1.03 ± 0.16 | 0.964 ± 0.038 | 1.15 ± 0.18 | 1.44 ± 0.42 | 1 (active) |
| Cc1sccc1-c1csc(Nc2cccnc2)n1.Cl | 0.603 ± 0.028 | 0.918 ± 0.075 | 1.16 ± 0.21 | 0.6 ± 0.029 | 1.19 ± 0.23 | 1.62 ± 0.53 | 0.902 (active) |
| CCS(=O)(=O)N1CCN(c2ccc(Nc3ncc(C(N)=O)c(NC4CC4)n3)cc2)CC1.Cl | 1.08 ± 0.046 | 0.355 ± 0.033 | 0.622 ± 0.042 | 0.0973 ± 0.0051 | 0.301 ± 0.072 | 0.324 ± 0.081 | 0.899 (active) |
| Cc1c(C)c2c(c(C)c1O)CCC(C)(C(=O)O)O2 (configuration not stated) [Prestw-530] | 1.14 ± 0.13 | 1.03 ± 0.078 | 0.98 ± 0.03 | 0.986 ± 0.042 | 0.98 ± 0.054 | 1.03 ± 0.1 | 0.998 (active) |
| CCOC(=O)c1c(C)n(-c2ccccc2)c2ccc(NS(=O)(=O)c3ccccc3)cc12 | 0.959 ± 0.16 | 0.95 ± 0.075 | 1.04 ± 0.087 | 0.932 ± 0.029 | 1.05 ± 0.13 | 1.21 ± 0.17 | 0.808 (active) |
| CCCOc1ccc(C=CC(=O)Nc2ccc(S(=O)(=O)Nc3ncccn3)cc2)cc1OC | 0.938 ± 0.077 | 1.03 ± 0.06 | 0.963 ± 0.092 | 0.982 ± 0.035 | 1.27 ± 0.18 | 1.11 ± 0.23 | 1.01 (active) |
| O=C1CCCc2nn(-c3ccccc3)nc21 | 1.02 ± 0.086 | 1.05 ± 0.14 | 1.09 ± 0.12 | 1 ± 0.049 | 1.17 ± 0.14 | 1.21 ± 0.19 | 1.03 (active) |
| CC(=O)OC1(C(C)=O)CCC2C3C=C(C)C4=CC(=O)CCC4(C)C3CCC21C (configuration not stated) | 1.18 ± 0.088 | 1.08 ± 0.054 | 1.21 ± 0.026 | 1.04 ± 0.069 | 0.875 ± 0.1 | 0.986 ± 0.14 | 0.995 (active) |
| Cc1c(C(=O)NN2CCCCC2)nn(-c2ccc(Cl)cc2Cl)c1-c1ccc(Cl)cc1 | 0.799 ± 0.037 | 1.25 ± 0.11 | 0.981 ± 0.075 | 0.282 ± 0.015 | 0.618 ± 0.13 | 0.752 ± 0.17 | 1 (active) |
| C=C(CC)C(=O)c1ccc(OCC(=O)O)c(Cl)c1Cl [Prestw-259] | 0.596 ± 0.14 | 0.588 ± 0.077 | 0.722 ± 0.049 | 0.563 ± 0.02 | 1.85 ± 0.21 | 1.53 ± 0.17 | 0.953 (active) |
| COc1ccc(OC)c(NC(=O)COc2cccc3c2OC(C)(C)C3)c1 | 0.489 ± 0.039 | 1.2 ± 0.095 | 1.22 ± 0.053 | 0.777 ± 0.054 | 0.912 ± 0.059 | 1.02 ± 0.077 | 0.976 (active) |
